Experimental findings from PubChem BioAssay are described below.

Values joined by “and” are separate entries in the source; they are usually repeats but may differ in a detail not shown here. Equal values may be shown once. Active and inactive are the calls of the source.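 The calls were made as follows, unless noted: active = inhibition at or above 50% relative to wild type and mutant plate controls; inactive = inhibition below 50%.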

Experiment [1] is described as follows: inhibitors of TNFa-induced NFkB p65 translocation, primary screen, imaging, HUVEC, MLSMR starter and 10KST1 sets (AID 438;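 active = inhibition above 20% together with a positive visual image hit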;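 also: compound added about 3h40 before a 20 min TNFalpha stimulation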;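 as to inhibition: signal is the nuclear over cytoplasmic p65 intensity ratio per well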). The conditions noted are these: HUVEC TNFa-induced p65 nuclear translocation; cell count: measured here: nuclei count (cytotoxicity indicator), at 2.08 µM; inhibition: at 2 µM, stronger effect = higher value, 0% TNFa-plus-vehicle, 100% no-TNFa wells.

Experiment [2] can be described thus: inhibitors of mutant huntingtin aggregation, primary screen, imaging, exon1htt(103Q)mCFP cells, high-content imaging (AID 483;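 active = visual image review flags a hit and inhibition of aggregation exceeds 20%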;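 also: compound exposure lasted 3 days before fixation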;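 as to nuclei count: percent of the per-plate median nuclei count of sample wells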). The conditions noted are these: exon1htt(103Q)mCFP cell line, aggregate imaging, at 2 µM; inhibition of aggregation: stronger effect = higher value; nuclei count: measured here: cell count, toxicity.
The nature of experiment [3]: inhibitors of E-selectin induction by TNFa, primary screen, imaging, HUVEC, immunofluorescence, MLSMR starter and 10KST1 sets (AID 487;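 active = visually confirmed hit in the image check and inhibition above 20%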;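 as to inhibition: signal is fraction of cell area covered by stained E-selectin grains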;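 as to nuclei count: 100% = median nuclei count of all wells on the same plate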). To be noted: HUVEC TNFalpha-induced E-selectin immunofluorescence imaging, at 2 µM; inhibition: stronger effect = higher value; nuclei count: measured here: cell number, toxicity.
A short description of experiment [4]: DUSP6 inhibitors restoring Erk phosphorylation by chemical complementation, primary imaging in DUSP6-transfected HeLa (AID 609;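 active = compounds giving at least 50% inhibition in the cell-based MKP-3 phosphatase rescue imaging test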;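 as to inhibition: phospho-Erk level distribution per well compared with pooled transfected vehicle control wells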). To be noted: HeLa MKP-3 transfected, phospho-Erk imaging KS statistic, at 10 µM, cells stimulated with TPA for 15 min.
For experiment [5], the target named is Dual specificity protein phosphatase 6 (Homo sapiens) (UniProt Q16828). Described as above. To be noted: HeLa MKP-3 transfected, phospho-Erk imaging KS statistic; at 10 µM; stronger effect = higher value; cells stimulated with TPA for 15 min.
Experiment [6] addresses Voltage-gated potassium channel subunit beta-2 (Rattus norvegicus) (UniProt P62483). Put plainly: KvBeta enzyme negative modulators, primary screen, biochemical, NADPH fluorescence (AID 622;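 active = fluorescence slope higher than the sample average by over 3 SD, cut at about -0.22 in these data, passing the limit was not always enough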;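 also: slope of raw intensity against log time taken from 70 to 1610 s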). To be noted: recombinant KvBeta, 4-cyanobenzaldehyde reduction, at 10 µM, stronger effect = higher value.
Experiment [7] shares this target. Put plainly: KvBeta positive modulators, primary screen, biochemical, NADPH fluorescence (AID 623;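 active = NADPH fluorescence slope more negative than the mean of all samples by about 3 SD, 99.7% confidence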;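 also: fluorescence intensity change per second fitted from 20 to 320 s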). To be noted: Recombinant KvBeta, NADPH fluorescence decrease slope, 10 min; at 10 µM; stronger effect = lower value.
Experiment [8] concerns the target Alpha-2C adrenergic receptor (Homo sapiens) (UniProt P18825). Put plainly: modulators of alpha2C/GIRK thallium flux, primary screen, cell-based, HEK293 alpha2C/GIRK1/2 (AID 624;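 active = fluorescence slope after compound addition differing from the mean of all screened samples at 99.7% confidence, in either direction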;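 also: slope of fluorescence ratio to pre-addition baseline per second over 15 to 24 s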). To be noted: thallium flux BTC fluorescence, at 10 µM, actives lie on both sides.
The nature of experiment [9]: inhibitors of larval lipid processing in zebrafish, primary screen, whole organism, PED6 fluorescence, gall bladder and intestine (AID 686;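 active = a full or partial loss of lipid-probe fluorescence in the fish gall bladder, intestine or both, judged by eye; inactive = no fluorescence loss, or compound toxic to the fish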;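 also: larvae 5 to 7 days old with five fish per well; signal comes from phospholipase A2 cleavage of quenched PED6 carried via bile; overnight exposure to compound and PED6 before scoring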). To be noted: Zebrafish larvae PED6 lipid processing, fluorescence scoring; screened at 20 µM (by protocol).
The nature of experiment [10]: inhibitors of Chlamydomonas gravitaxis, primary screen, whole organism, Chlamydomonas reinhardtii, WT vs cilia-less mutant, absorbance, 96-well (AID 463189).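 Also: 0% = wild type cc124 cells in DMSO and 100% = ciliumless bld1 mutant cells.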 The conditions noted are these: OD600 absorbance, 2 days, at 10 µM, stronger effect = higher value.
A short description of experiment [11]: inhibitors of Sendai virus-induced IRF3 signaling, primary screen, TLR/RLR signaling modifier project, cell-based, Sendai virus stimulus, luciferase, 10K MLSCN set (AID 602276;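 active = inhibition at or above 50% at 10 µM; inactive = inhibition below 50%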;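 also: firefly luciferase from ISG56 promoter only with Renilla not read in this screen; 0% = Sendai virus plus DMSO and 100% = medium plus DMSO without virus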). The conditions noted are these: HEK293 RL24 IRF3 luciferase reporter, at 10 µM, stronger effect = higher value.
The nature of experiment [12]: inhibitors of poly I:C-induced TLR3 signaling, primary screen, cell-based, poly I:C stimulus, luciferase, 10K MLSCN set (AID 602277;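 active = inhibition of the reporter signal at or above 50%; inactive = inhibition below 50%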). To be noted: HEK293-TLR3 RL24 IRF3 luciferase reporter, at 10 µM, stronger effect = higher value.
The mark [13] stands for this setting: measured here: cell density z-score.
Setting [14] is: measured here: nuclear c-Myc green intensity z-score.
[15] abbreviates: measured here: nuclear pErk red intensity z-score, stronger effect = higher value.

The term inhibition denotes the change of the read-out against control, counted positive when it falls.

Alpha-2C adrenergic receptor (Homo sapiens), sequence (P18825 whole entry, looked up): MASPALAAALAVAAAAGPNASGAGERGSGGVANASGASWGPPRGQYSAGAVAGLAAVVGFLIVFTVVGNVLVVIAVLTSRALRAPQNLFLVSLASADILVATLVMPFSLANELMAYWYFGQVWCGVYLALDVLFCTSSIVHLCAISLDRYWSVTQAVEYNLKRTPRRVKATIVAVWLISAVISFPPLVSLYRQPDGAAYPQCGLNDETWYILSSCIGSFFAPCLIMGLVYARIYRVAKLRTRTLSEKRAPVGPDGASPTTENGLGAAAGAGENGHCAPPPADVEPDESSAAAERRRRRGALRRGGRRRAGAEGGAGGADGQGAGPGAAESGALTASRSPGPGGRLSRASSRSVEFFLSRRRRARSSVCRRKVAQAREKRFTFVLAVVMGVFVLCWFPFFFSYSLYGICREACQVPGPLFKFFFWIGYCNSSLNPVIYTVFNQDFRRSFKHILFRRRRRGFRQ
Dual specificity protein phosphatase 6 (Homo sapiens), sequence (Q16828 whole entry, looked up): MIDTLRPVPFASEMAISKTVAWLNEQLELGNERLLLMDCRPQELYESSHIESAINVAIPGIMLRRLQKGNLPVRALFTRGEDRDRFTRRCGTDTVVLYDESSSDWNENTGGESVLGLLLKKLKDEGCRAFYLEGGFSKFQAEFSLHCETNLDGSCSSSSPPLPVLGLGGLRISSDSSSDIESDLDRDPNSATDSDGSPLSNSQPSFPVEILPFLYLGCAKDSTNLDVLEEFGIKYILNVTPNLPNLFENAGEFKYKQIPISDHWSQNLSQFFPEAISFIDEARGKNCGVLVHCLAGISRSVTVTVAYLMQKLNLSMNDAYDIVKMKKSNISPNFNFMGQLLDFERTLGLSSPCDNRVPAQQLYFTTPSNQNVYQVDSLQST
Voltage-gated potassium channel subunit beta-2 (Rattus norvegicus), sequence (P62483 whole entry, looked up): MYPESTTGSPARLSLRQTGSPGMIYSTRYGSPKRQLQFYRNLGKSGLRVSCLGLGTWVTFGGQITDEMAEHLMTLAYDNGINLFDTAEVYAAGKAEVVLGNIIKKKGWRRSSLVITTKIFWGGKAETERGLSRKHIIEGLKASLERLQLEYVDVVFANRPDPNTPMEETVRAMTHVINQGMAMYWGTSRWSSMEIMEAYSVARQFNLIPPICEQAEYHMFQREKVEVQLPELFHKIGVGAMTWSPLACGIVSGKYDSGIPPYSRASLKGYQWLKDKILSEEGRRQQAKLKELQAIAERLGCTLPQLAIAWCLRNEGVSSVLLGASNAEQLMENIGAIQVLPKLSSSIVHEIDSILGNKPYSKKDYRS

For the compound `Cc1cccc(C)c1NC(=O)C1CCCCN1C` (stereo not given), the cell count in [1] is 662. In addition, the inhibition in experiment [1] is -8.2% (inactive); in experiment [3] it was -104% (inactive); in experiment [5], 3.45% (inactive); in experiment [10], 3.16% (inactive); in experiment [11], 12.7% (inactive); in experiment [12], 35.5% (inactive). Also, in [2], the inhibition of aggregation was -22% (inactive). Further, the nuclei count in experiment [2] turned out to be 108%; in [3] it was 139%. The z-score in [4] (setting [13]) was 1.2; in experiment [4] (setting [14]), -0.238; in [4] (setting [15]) it was 0.358. In addition, in experiment [6], the fluorescence slope was -0.488 (inactive). In [7], the NADPH fluorescence slope is -4.1e-05 (inactive). In experiment [8], the slope was 0.00459 (inactive). In [9], the outcome was inactive.

With `C[C@H]1C[C@@H]2[C@H]([C@@H](O)C[C@@]3(C)[C@H]2CC[C@]3(O)C(=O)CO)[C@@]2(C)C=CC(=O)C=C12`, in experiment [1], the cell count stood at 665. Also, the inhibition in [1] was -3.7% (inactive); in [3], -77.5% (inactive); in experiment [5], 7.39% (inactive); in experiment [10], 7.13% (inactive); in [11], 11.3% (inactive); in experiment [12], 36.5% (inactive). In experiment [2], the inhibition of aggregation is 10.3% (inactive). Besides, the nuclei count stood at 101% in [2] and 120% in experiment [3]. The z-score in experiment [4] (setting [13]) worked out at 1.04; in experiment [4] (setting [14]), 0.95; in experiment [4] (setting [15]) it was 0.348. The fluorescence slope in [6] is -0.512 (inactive). Also, the NADPH fluorescence slope in [7] was -7.2e-05 (inactive). For the same compound, the slope in experiment [8] was 0.00539 (inactive). The compound was called inactive in experiment [9].

Consider `CC1=C(/C=C/C(C)=C/C=C/C(C)=C/C(=O)O)C(C)(C)CCC1`, for which the cell count in experiment [1] stood at 678. Also, the inhibition in [1] was 3.5% (inactive); in experiment [3], -69% (inactive); in experiment [5], 19% (inactive); in experiment [10], 8.28% (inactive) and -12% (inactive); in [11], -11.8% (inactive); in experiment [12] it was -27.2% (inactive). In addition, the inhibition of aggregation in [2] is -22.6% (inactive). The nuclei count in [2] came to 97.6%; in experiment [3], 121%. Moreover, the results for the z-score in experiment [4] (setting [13]), in experiment [4] (setting [14]) and in experiment [4] (setting [15]) were -0.898, 1.94 and -1.68, respectively. In addition, the fluorescence slope in experiment [6] is -0.448 (inactive). Further, in experiment [7], the NADPH fluorescence slope is -4.4e-05 (inactive). Further, in experiment [8], the slope was 0.00401 (inactive). Also, in [9], the compound was classed as inactive.

With `CCCCc1c(O)nc(SCCN(C)C)n(-c2ccccc2)c1=O`, the cell count in [1] was 326. Further, the inhibition in [1] was -8.8% (inactive); in [3], -40.2% (inactive); in experiment [5], 12.3% (inactive); in experiment [10] it was -12.4% (inactive); in experiment [11] it was 7.92% (inactive); in experiment [12] it was 1.23% (inactive). In experiment [2], the inhibition of aggregation was 2.2% (inactive). Moreover, the nuclei count in [2] is 94.9%; in experiment [3] it was 96.4%. Also, the figures for the z-score in experiment [4] (setting [13]), in [4] (setting [14]) and in experiment [4] (setting [15]) were -1.09, 2.21 and 0.182, respectively. Also, the fluorescence slope in [6] was -0.438 (inactive). In experiment [7], the NADPH fluorescence slope is -0.000152 (inactive). The slope in [8] was 0.00653 (inactive). The call in experiment [9] was inactive.

Consider `COc1ccccc1N1CCN(CC(O)COc2cccc3ccccc23)CC1` (stereo not given), for which, in [1], the cell count turned out to be 617. Besides, the inhibition in [1] was -3.6% (inactive); in experiment [3] it was -26.2% (inactive); in [5], 8% (inactive); in [10] it was 7.05% (inactive) and 42.9% (inactive); in [11] it was 16.5% (inactive); in [12], 36.9% (inactive). Further, in experiment [2], the inhibition of aggregation is -18.7% (inactive). Moreover, the values for the nuclei count in experiment [2] and in [3] were 108% and 107%, respectively. Moreover, the z-score in experiment [4] (setting [13]) is 0.673; in experiment [4] (setting [14]) it was -1.31; in experiment [4] (setting [15]), -2.39. The fluorescence slope in experiment [6] was -0.431 (inactive). Also, the NADPH fluorescence slope in experiment [7] is -7.7e-05 (inactive). Besides, the slope in experiment [8] is 0.00349 (inactive). Moreover, in experiment [9], the compound was called inactive.

On to `COc1ccc(CCN2CCC(Nc3nc4ccccc4n3Cc3ccc(F)cc3)CC2)cc1`, for which the cell count in experiment [1] came out at 525. Also, the inhibition in experiment [1] is -1.3% (inactive); in [3] it was -28.6% (inactive); in experiment [5] it was 7.39% (inactive); in experiment [10], 133% (active); in experiment [11] it was -3.81% (inactive); in experiment [12], -23.6% (inactive). The inhibition of aggregation in experiment [2] was -3% (inactive). The figures for the nuclei count in experiment [2] and in experiment [3] were 83.3% and 107%, respectively. In addition, the z-score was -0.393 in experiment [4] (setting [13]), 1.49 in experiment [4] (setting [14]) and 0.359 in experiment [4] (setting [15]). Moreover, the fluorescence slope in experiment [6] was -0.513 (inactive). Besides, the NADPH fluorescence slope in [7] was -0.000106 (inactive). The slope in [8] is 0.00466 (inactive). Also, the call in experiment [9] was inactive.

Regarding `O=C(O)/C=C/c1ccc(O)c(O)c1`, the cell count in experiment [1] worked out at 613. Further, the inhibition was 4% (inactive) in experiment [1]; -48.2% (inactive) in experiment [3]; 10.2% (inactive) in [5]; -2.7% (inactive) and 27.7% (inactive) in experiment [10]; 8.79% (inactive) in experiment [11]; 43.2% (inactive) in experiment [12]. Further, the inhibition of aggregation in experiment [2] is 8.3% (inactive). The nuclei count in experiment [2] amounted to 103%; in experiment [3], 116%. Also, the z-score was -0.618 in [4] (setting [13]), -0.142 in experiment [4] (setting [14]) and -0.455 in [4] (setting [15]). For the same compound, the fluorescence slope in [6] is -0.453 (inactive). For the same compound, in [7], the NADPH fluorescence slope was -6.6e-05 (inactive). Moreover, the slope in experiment [8] was 0.00437 (inactive). For the same compound, the result in [9] was inactive.

Consider `CCN(CC)CCNC(=O)c1cc(S(C)(=O)=O)ccc1OC`, for which the cell count in experiment [1] came to 676. The inhibition in experiment [1] was -4.3% (inactive); in [3], -40% (inactive); in experiment [5], 1.48% (inactive); in experiment [10], 3.78% (inactive) and -4.27% (inactive); in experiment [11] it was 21.3% (inactive); in experiment [12], 35.4% (inactive). Also, the inhibition of aggregation in experiment [2] is 0.8% (inactive). The results for the nuclei count in experiment [2] and in [3] were 118% and 137%, respectively. Further, the z-score is -1.16 in experiment [4] (setting [13]), -0.48 in [4] (setting [14]) and 0.595 in experiment [4] (setting [15]). For the same compound, in [6], the fluorescence slope is -0.508 (inactive). The NADPH fluorescence slope in experiment [7] is -3.1e-05 (inactive). The slope in [8] was 0.00485 (inactive). Also, in experiment [9], the result was inactive.

Consider `C[C@]12CC[C@@H]3c4ccc(O)cc4C(=O)C[C@H]3[C@@H]1CC[C@@H]2O`, for which the cell count in experiment [1] was 575. Moreover, the inhibition in [1] is -1.5% (inactive); in [3] it was -48.8% (inactive); in [5], 10.2% (inactive); in experiment [10], -6.24% (inactive); in experiment [11] it was -0.554% (inactive); in experiment [12], 18.4% (inactive). Moreover, the inhibition of aggregation in experiment [2] is 12.4% (inactive). Further, the nuclei count came out at 79.9% in experiment [2] and 123% in [3]. Further, the z-score in experiment [4] (setting [13]) came out at 0.0524; in [4] (setting [14]), 0.457; in experiment [4] (setting [15]) it was 1.93. Also, the fluorescence slope in experiment [6] was -0.47 (inactive). Moreover, the NADPH fluorescence slope in [7] is -7.3e-05 (inactive). In addition, in experiment [8], the slope was 0.00515 (inactive). In addition, the compound was classed as inactive in [9].

On to `CCN(CCCc1ccccc1)CCCc1ccccc1`, for which the cell count in experiment [1] came out at 633. Also, the inhibition in experiment [1] is -10.9% (inactive); in experiment [3], -92.8% (inactive); in experiment [5], 9.37% (inactive); in experiment [10], 128% (active); in [11], 16.6% (inactive); in experiment [12] it was 29.6% (inactive). Further, the inhibition of aggregation in experiment [2] is -6.3% (inactive). Besides, the results for the nuclei count in experiment [2] and in [3] were 95.6% and 132%, respectively. Also, the values for the z-score in experiment [4] (setting [13]), in experiment [4] (setting [14]) and in experiment [4] (setting [15]) were -0.00243, 0.557 and -0.117, respectively. The fluorescence slope in experiment [6] was -0.514 (inactive). Further, the NADPH fluorescence slope in [7] was -3.6e-06 (inactive). The slope in experiment [8] was 0.00419 (inactive). Further, the compound was classed as inactive in [9].
